Results filed as inconclusive are left out. The source made the active and inactive calls. Calls come from the whole dose curve; as a rule, active = well fitted cell-killing curve with a large enough effect; inconclusive = small, poorly fitted or top-dose-only effect, or effect the other way; inactive = no such curve, though single readings can be large or run the other way. Starred links: 1 amine or outer side, 2 acyl side, 3 side chain; linkers in the order of their positions; H or OH if unused. Positions of bridges follow the written chain, without caps; N, C: chain ends. Non-standard residues stand in square brackets, D forms with d. Residues, ends and D or L forms follow the SMILES beside them. Chains are numbered I, II in the order given. Actinocin(9to1) = Cc1c2oc3c(C)ccc(C(=O)[*:1])c3nc-2c(C(=O)[*:2])c(N)c1=O; NMeV = CN[CH](C(=O)O)C(C)C; Sar = CNCC(=O)O
Assay: qHTS of pediatric cancer cell lines to identify multiple opportunities for drug repurposing: Confirmatory screen for Rh30 cells (AID 1347126); note: nearly all actives have a fitted effect of over 55% in size
Conditions: Rh30 rhabdomyosarcoma cell viability; series mostly up to 45.9 µM; activity change, negative = cytotoxic: at the top concentration
How it was run: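 Cells (500-1,000/well) rested 5 h, then received compounds for 48 h; metabolically active cells were measured by CellTiter-Glo luminescence. Final concentrations spanned up to 46 µM (MIPE, 11-point) or 0.59 nM-46 µM (NPC, 8-point) in primary screens, 11-point in follow-ups.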
% is set by controls: 0 for no effect and ±100 for the full control effect; potency is the fitted concentration of half-maximal effect.

Row | SMILES | Potency | activity change, negative = cytotoxic
1 | O=C(O)C[C@H](O)C[C@H](O)C=Cc1c(C2CC2)nc2ccccc2c1-c1ccc(F)cc1 | 2.33 µM (active) | –
2 | CN(C)c1ccc(C(=O)NCCCCCCC(=O)NO)cc1 | 3.29 µM (active) | –
3 | C[N+](C)([O-])CCNc1ccc(NCC[N+](C)(C)[O-])c2c1C(=O)c1c(O)ccc(O)c1C2=O | – | -8.28% (inactive)
4 | Cc1cc(Nc2ncc3c(n2)N(C)C(=O)N(c2cc(NC(=O)c4cccc(C(F)(F)F)c4)ccc2C)C3)n(C)n1 | – | -57.6% (inactive)
5 | CC(C)N1[N]C(=C2C=c3cc(O)ccc3=N2)c2c(N)ncnc21 | 1.65 µM (active) | –
6 | CC(=O)N1CCN(c2ccc(OCc3nn(C)c(C)c3-c3cccc4c(CCCOc5cccc6ccccc56)c(C(=O)O)n(Cc5cccnc5)c34)cc2)CC1 | – | -25.2% (inactive)
7 | CC(=O)[C@]1(O)Cc2c(O)c3c(c(O)c2[C@@H](O[C@H]2C[C@H](N)[C@@H](O)[C@H](C)O2)C1)C(=O)c1ccccc1C3=O | – | -23.6% (inactive)
8 | CN[C@H]1[C@@H](O)[C@@H]2O[C@@H]3O[C@H](C)CC(=O)[C@]3(O)O[C@@H]2[C@@H](NC)[C@H]1O | – | 2.08% (inactive)
9 | COc1cc(OC)c(C=CS(=O)(=O)Cc2ccc(OC)c(NCC(=O)O)c2)c(OC)c1 | – | -19.1% (inactive)
10 | O=C(NCc1ccccc1)[C@H](Cc1ccccc1)NC(=O)[C@@H]1O[C@@H]1C(=O)NCCc1ccc(O)cc1 | – | -22.3% (inactive)
11 | COc1ccc(C(C)=O)c(O)c1 | – | 0.362% (inactive)
12 | CC(=O)SCC(Cc1ccccc1)C(=O)NCC(=O)OCc1ccccc1 (stereo not drawn) | – | -0.248% (inactive)
13 | Cc1nc(NC(=O)N2CCC[C@@H]2C(N)=O)sc1-c1ccnc(C(C)(C)C(F)(F)F)c1 | 5.22 µM (active) | –
14 | Oc1cc(-c2nc(-c3ccccc3)[nH]c2-c2ccncc2)ccc1Cl | 1.31 µM (active) | –
15 | COc1cccc2c1C(=O)c1c(O)c3c(c(O)c1C2=O)C[C@@](O)(C(=O)CO)C[C@H]3O[C@H]1C[C@H](N)[C@H](O)[C@H](C)O1 | 1.17 µM (active) | –
16 | O=C(C=Cc1ccc(CN(CCO)CCc2c[nH]c3ccccc23)cc1)NO | 0.414 µM (active) | –
17 | COc1cc([C@@H]2c3cc4c(cc3[C@@H](O[C@@H]3O[C@@H]5CO[C@@H](c6cccs6)O[C@@H]5[C@H](O)[C@@H]3O)[C@H]3COC(=O)[C@H]23)OCO4)cc(OC)c1O | 1.31 µM (active) | –
18 | CO[C@@H]1[C@@H](O)[C@H](O)[C@@H](n2c3c(Cl)cccc3c3c4c(c5c6cccc(Cl)c6[nH]c5c32)C(=O)NC4=O)O[C@@H]1CO | – | 4.3% (inactive)
19 | C#CCC(Cc1cnc2nc(N)nc(N)c2n1)c1ccc(C(=O)N[C@@H](CCC(=O)O)C(=O)O)cc1 (stereo partly drawn) | – | -3.33% (inactive)
20 | Cn1cc(CNCC2CCN(c3ncc(C(=O)NO)cn3)CC2)c2ccccc21 | 0.293 µM (active) | –
21 | COc1cccc2c1C(=O)c1c(O)c3c(c(O)c1C2=O)C[C@@](O)(C(C)=O)C[C@H]3O[C@H]1C[C@H](N)[C@H](O)[C@H](C)O1 | – | -10.3% (inactive)
22 | Cc1c2oc3c(C)ccc(C(=O)NC4C(=O)NC(C(C)C)C(=O)N5CCCC5C(=O)N(C)CC(=O)N(C)C(C(C)C)C(=O)OC4C)c3nc-2c(C(=O)NC2C(=O)NC(C(C)C)C(=O)N3CCCC3C(=O)N(C)CC(=O)N(C)C(C(C)C)C(=O)OC2C)c(N)c1=O (stereo not drawn) (I: TVP[Sar][NMeV] / II: TVP[Sar][NMeV]; ester I:1-I:C, II:1-II:C; linker I:N-II:N via Actinocin(9to1); configuration not given here) | – | 13.5% (inactive)
23 | CC(=O)O[C@H]1C[C@@H]2CC[C@H]3[C@H]4C[C@H]([N+]5(C)CCCCC5)[C@@H](OC(C)=O)[C@@]4(C)CC[C@@H]3[C@@]2(C)C[C@H]1N1CCCCC1 | 8.27 µM (active) | –
24 | COc1ccc(C[C@@H](C)[C@@H](C)Cc2ccc(OC)c(OC)c2)cc1OC | – | -8.93% (inactive)
25 | N#Cc1c(NC(=O)c2cccc3ccccc23)sc2c1CCCC2 | – | -8.94% (inactive)
26 | C=CCNC1=C2C[C@@H](C)C[C@H](OC)[C@@H](O)[C@@H](C)C=C(C)[C@H](OC(N)=O)[C@@H](OC)C=CC=C(C)C(=O)NC(=CC1=O)C2=O | 4.14 µM (active) | –
27 | CCC(C(=O)O)C1CCC(C)C(C(C)C(O)C(C)C(=O)C(CC)C2OC3(C=CC(O)[C@@]4(CC[C@](C)(C5CC[C@@](O)(CC)C(C)O5)O4)O3)C(C)CC2C)O1 (stereo partly drawn) | 18.5 µM (active) | –
28 | COc1ccc2c(c1OC)C(=O)OC2[C@H]1c2c(cc3c(c2OC)OCO3)CCN1C (stereo partly drawn) | – | -29.7% (inactive)

Reference: PubChem BioAssay (NCATS)
